Screens deposited in PubChem by National Center for Advancing Translational Sciences (NCATS).
TbPYK inhibitor: blocks Trypanosoma brucei pyruvate kinase | Q57TT1 | TbPYK enzyme, Kinase-Glo Plus ATP luminescence, 45 min | Potency, µM (highest dose often 76.8 µM), without a hit: at the highest dose activity, negative = inhibition, most hits filed as inhibitors | actives 0.12% (n = 410,000); note: potency is the fitted concentration of half-maximal effect; % is set by controls: 0 for no effect and ±100 for the full control effect; nearly all actives have a fitted effect of over 50% in size
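Luminescent Kinase-Glo Plus end-point after 45 min room-temperature reaction of T. brucei pyruvate kinase started with 130 uM ADP (final). Buffer TEA 50 mM pH 7.2 with KCl, MgCl2, BSA, Tween-20; titration-based qHTS with fitted concentration-effect curves.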
LmPK inhibitor: LmPK (Leishmania mexicana) enzyme inhibition; Q27686; purified LmPK, Kinase-Glo ATP luminescence, 1 h; Potency, µM (doses to about 57.5 µM), without a hit: at the top dose activity change, negative = inhibition, actives largely listed as inhibitors; actives 0.37% (n = 290,000); AID 1721; note: potency is the fitted concentration of half-maximal effect; % is set by controls: 0 for no effect and ±100 for the full control effect
Target sequence (Q27686 whole entry, looked up): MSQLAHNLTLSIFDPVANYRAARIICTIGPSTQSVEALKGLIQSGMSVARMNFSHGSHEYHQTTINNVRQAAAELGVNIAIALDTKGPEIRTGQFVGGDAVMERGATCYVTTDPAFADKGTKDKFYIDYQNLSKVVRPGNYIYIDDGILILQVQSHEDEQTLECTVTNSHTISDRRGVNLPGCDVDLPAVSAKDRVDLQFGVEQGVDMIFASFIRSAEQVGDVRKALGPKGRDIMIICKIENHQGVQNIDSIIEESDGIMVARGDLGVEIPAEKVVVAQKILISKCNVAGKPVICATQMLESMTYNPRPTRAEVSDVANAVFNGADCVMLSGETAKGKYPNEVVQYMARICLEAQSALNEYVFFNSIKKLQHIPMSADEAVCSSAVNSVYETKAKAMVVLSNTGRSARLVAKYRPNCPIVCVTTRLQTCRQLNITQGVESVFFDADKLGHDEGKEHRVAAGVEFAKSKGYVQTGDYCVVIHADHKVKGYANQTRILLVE
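In 50 mM imidazole pH 7.2 with 7 mM MgCl2, LmPK (0.1 nM) turned over PEP (0.5 mM) and ADP (0.1 mM) for 1 h at room temperature. Luciferase read-out of ATP.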
Giardia FBPA inh: inhibitors of Giardia lamblia fructose-1,6-bisphosphate aldolase; Potency, µM (titrated, usually from 59.6 µM), without a hit: top-dose activity, negative = inhibition, most hits filed as inhibitors; A8B2U2; purified Giardia FBPA; actives 0.71% (n = 290,000); AID 2451; note: potency is the fitted concentration of half-maximal effect; % is set by controls: 0 for no effect and ±100 for the full control effect; nearly all actives have a fitted effect of over 55% in size
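Giardia FBPA (40 nM reagent) was preincubated 10 min at RT with compound (up to 57.5 uM final), then substrate plus GAPDH/TPI/NAD/arsenate coupling system with diaphorase/resazurin was added; resorufin fluorescence (525/598 nm) was read after 20 min.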
CHX counter: affects cycloheximide protein synthesis inhibition readout, counter-screen; max response, %; cell reporter, cycloheximide protein synthesis inhibition counterscreen; actives 12% (n = 300,000); in the data active = max response mostly above about 13%, no sharp cut-off; inactive = mostly below about 14%; note: read at 38.3 µM for the half of the compounds with a filed dose; 0% is about no effect
RE007 growth inh: less growth of the S. pombe RE007 Vpr strain; S. pombe RE007 Vpr strain, BacTiter-Glo ATP luminescence, 24 h; Potency, µM (series often up to 92.2 µM), for the others: top-dose activity change, negative = less growth, actives largely listed as inhibitors; actives 0.21% (n = 360,000); active = well fitted falling curve with a large enough effect; inconclusive = small, poorly fitted or top-dose-only effect; inactive = no such curve, though single readings can be large or run the other way; note: potency is the fitted concentration of half-maximal effect; % is set by controls: 0 for no effect and ±100 for the full control effect; nearly all actives have a fitted effect of over 50% in size
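Fission yeast strain RE007, carrying one chromosomally integrated HIV-1 vpr copy, was seeded at OD 0.01 in PMG+AL medium with 23 nL pinned compound. After 24 h at 30 °C and 99% humidity, viability was read by BacTiter-Glo luminescence.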
Shiga toxin inh: inhibitors of Shiga toxin in Vero cells; Vero cells, Shiga toxin protein synthesis inhibition reporter; inhibition, % at 38.7 µM; actives 9.2% (n = 290,000); AID 2315; in the data active = inhibition mostly above about 28%, no sharp cut-off; inactive = mostly below about 43%; note: 0% is about no effect
Active calls of the source: *; ? = inconclusive; / = no result shown. This excerpt belongs to a sample that is enriched for hits. Unless noted, calls come from the whole dose curve; as a rule, active = well fitted curve in the direction sought with a large enough effect; inconclusive = small, poorly fitted or top-dose-only effect, or another doubt; inactive = no such curve, though single readings can be large; an effect the other way counts as inactive or inconclusive.

SMILES	TbPYK inhibitor	LmPK inhibitor	Giardia FBPA inh	CHX counter	RE007 growth inh	Shiga toxin inh
C[C@@H]1CN([C@@H](C)CO)S(=O)(=O)c2ccc(C#Cc3cccc(F)c3)cc2O[C@@H]1CN(C)CC1CC1	3.9%	/	/	/	1.6%	/
CCCc1cc(=O)n2c(C(=O)Nc3ccc(OCC)cc3)c(C(=O)Nc3ccc(C)cc3)sc2n1	-7.0%	/	/	/	/	/
Cc1cccc(-n2c(-c3ccncc3)n[nH]c2=S)c1C	?	?	-26.2%	-1.2	0.3%	-11.0
CCN(CC)CCCNC(=O)CSc1nc(-c2ccc(OC)cc2)cc(C(F)(F)F)n1	3.4%	/	/	/	/	/
O=[N+]([O-])c1cc(/C=N/NC(=S)Nc2ccccc2Cl)ccc1Cl	-4.6%	0.6%	7.5%	10.0	-4.4%	20.6
COC(=O)c1ccc(NC(=O)CN2C(=O)CC(C)S(=O)(=O)c3ccccc32)cc1 (centres undefined)	2.3%	-0.7%	8.9%	-2.5	1.4%	-2.2
CCCCNC(=S)N1CCN(c2nc3ccccc3s2)CC1	-1.9%	-1.6%	0.2%	-2.2	-1.9%	-2.3
CN1CCN(CC(=O)Nc2ccc(OCc3ccccc3)cc2)CC1	/	-0.9%	-17.3%	36.0*	/	64.4
CC1=NN(c2ccc(C(=O)O)cc2)C(=O)/C1=C\c1ccc(OC(=O)c2cccs2)cc1	?	-11.6%	-25.3%	16.4*	-8.8%	38.9
COc1ccc(/C=N/NC(=O)c2sc3nc(C)cc(C)c3c2N)cc1	-0.1%	0.1%	1.1%	7.6	5.0%	20.3
Cc1cc2c(cc1C)NC(c1c(C)n(C)n(-c3ccccc3)c1=O)C1=C(CC(C)(C)CC1=O)N2 (centres undefined)	0.4%	3.2%	?	18.8*	-7.0%	39.3*
O=C(CSc1ncc2c(n1)-c1ccccc1N(Cc1ccc(F)cc1)S2(=O)=O)NCc1ccccc1	2.1%	/	/	/	/	/
COc1ccc(/C(N)=C/C(=O)C(C)(C)C)cc1	-4.7%	-2.9%	2.0%	18.8*	8.5%	60.2
N#Cc1nc(Cc2ccccc2)oc1N1CCCC1	0.3%	-0.9%	-0.3%	26.4*	7.1%	35.0*
O=C(Nc1nc2c(F)cc(F)cc2s1)c1ccccn1	-17.5%	?	-4.1%	34.9*	?	95.1*
CN(Cc1cnn(C)c1)Cc1nc(COc2ccccc2)no1	-7.6%	-1.8%	-0.8%	14.4*	7.6%	33.1
CC1CCCCN1C(=O)COC(=O)c1ccc2ccccc2n1 (centres undefined)	-2.2%	/	/	/	0.6%	/
CC(C)(C)c1ccc(C(=O)N2CCC(C(=O)NCC3CCCO3)CC2)cc1 (centres undefined)	6.8%	-5.5%	-1.2%	20.4*	2.4%	35.4
CC(C)(C)C(=O)Nc1ccc(C(=O)Nc2cc(NC(=O)c3ccc(NC(=O)C(C)(C)C)cc3)cc(C(=O)O)c2)cc1	-4.7%	0.3%	-9.3%	18.7*	-10.4%	10.5
CCN(CC)c1ccc(N=Cc2c(O)n(Cc3ccco3)c(=O)[nH]c2=O)cc1	-2.2%	4.8%	0.0%	0.6	10.0%	-2.4
COc1ccc(OC)c(NC(=O)c2cc(-c3cc(C)ccc3O)n[nH]2)c1	5.1%	4.7%	7.2%	-1.6	-1.5%	36.1
CCCOc1ccc(C(=O)Nc2cccnc2)cc1	2.4%	-7.2%	5.6%	28.7*	-29.4%	/
C/C=C(\C)CN1CCC(Oc2ccc(C(=O)NCc3ccccn3)cc2)CC1	-5.9%	-5.5%	/	10.2	-2.5%	-6.1
CC(=O)/C=C\c1ccccc1OC(=O)c1cc2ccccc2oc1=O	0.3%	1.2%	15.8%	11.1*	-0.2%	1.9
O=C(C[n+]1ccccc1)N/N=C/c1ccccc1Cl	0.2%	/	/	/	0.0%	/
SMILES	TbPYK inhibitor	LmPK inhibitor	Giardia FBPA inh	CHX counter	RE007 growth inh	Shiga toxin inh
O=C(NCCc1ccccc1)c1cccs1	3.9%	-16.8%	2.1%	29.0*	3.5%	50.4
COC(=O)N1C(=O)[C@@](c2ccccc2)(C2CCCCC2)N1C(=O)OC	1.3%	-7.7%	-13.0%	10.6*	5.4%	13.1
C=C1C(=O)OC2CC(C)C3C=CC(=O)C3(C)C(O)C12 (centres undefined)	-11.6%	/	/	/	-4.6%	/
O=C(Nc1cccnc1)c1ccccc1Oc1ccccc1	-0.2%	2.8%	-26.4%	3.2	4.4%	-13.7
Nc1ccc(Cc2ccccn2)cc1	1.9%	4.7%	0.3%	1.1	2.5%	12.6
CC(C)(C)C(=O)Nc1ccc(-c2cnco2)cc1	2.2%	-6.3%	-0.6%	21.3*	-7.5%	64.5*
CS(=O)(=O)N1CCN(c2nc3ccccc3s2)CC1	-2.2%	1.4%	0.3%	11.6*	-9.0%	11.5
COCC(C)n1c(C)cc(C(=O)COC(=O)CNC(=O)c2ccccc2)c1C (centres undefined)	2.3%	-3.1%	-6.7%	53.3*	-6.2%	86.2*
Cc1cc(NC(=O)c2ccc3nc(C)sc3c2)no1	0.9%	3.5%	1.3%	43.1*	14.5%	195.4*
O=C(CSc1nc2ccccc2c(=O)n1-c1ccc(OC(F)F)cc1)NC1CC1	-0.6%	/	/	/	-6.9%	/
COc1ccc(-c2noc(C3CCCN(C(=O)c4ccc(F)cc4)C3)n2)cc1 (centres undefined)	3.6%	2.4%	-1.0%	26.1*	-7.0%	70.9
NC(=O)C(=O)O	/	/	-2.8%	/	/	/
CCCCN=C1NN=C(c2ccc(C)c(C)c2)CS1	-26.0%	1.5%	0.9%	44.3*	-17.9%	87.3*
CCC(=O)/C=C1/Sc2ccccc2N1CC	?	2.1%	-11.7%	29.4*	-24.0%	121.2*
COc1ccc(N2CCN(C(c3ccccc3)c3sc4nc(-c5ccco5)nn4c3O)CC2)cc1 (centres undefined)	-3.5%	/	/	/	/	/
COc1ccc(C(=O)NCC(=O)N/N=C/c2cccc(OC(=O)c3ccco3)c2)cc1OC	0.1%	-12.2%	1.5%	32.7*	2.9%	43.4
c1ccc2c(SCc3cn4ccccc4n3)nncc2c1	-0.4%	-8.0%	-17.0%	38.3*	-19.1%	75.9
O=C(Nc1ccc2oc(=O)ccc2c1)c1ccco1	-6.2%	3.8%	6.7%	22.3*	-30.0%	30.8*
CCOc1ccc(-c2noc(COC)n2)cc1OC	-8.1%	-4.9%	0.7%	20.6*	-7.4%	23.3
C=CCn1cnc2c(oc3ccccc32)c1=O	-3.8%	1.7%	-2.2%	25.1*	-1.8%	35.6
CCc1ccccc1N(C)S(=O)(=O)c1ccc2c(c1)C(C)(C)C(=O)N2C	4.2%	/	/	/	/	/
CCOc1ccc(C2C3=C(CCCC3=O)Nc3ccc4ncccc4c32)cc1 (centres undefined)	1.0%	2.0%	2.7%	-5.0	3.6%	-2.7
CC(=O)Oc1ccccc1N(C(C)=O)S(=O)(=O)c1ccc2ccccc2c1	-5.7%	-7.1%	-1.0%	11.1	1.8%	23.1
COc1ccc(N(Cc2cc3cccc(C)c3[nH]c2=O)C(=O)c2cccc(Cl)c2)cc1	3.8%	/	/	/	/	/
